Only some compounds are listed: those with a hit (about 4.1% of all), similar ones and a draw of the others.
hgDAF12 agonist = hgDAF-12 agonism, primary luciferase screen | hit rate 1.8% among 370,000 | activation, % at 6.8 µM | AID 687014 | HEK293 GAL4-hgDAF12 UAS-luciferase reporter, agonist luminescence; normalized to butyrate control;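 active = activation above a cutoff set at the mean of all screened compounds plus 3 SD, cut at about 10% in these data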;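 also: 0% = DMSO wells and 100% = sodium butyrate wells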
DAX1 inh-1 = inhibitors of human orphan nuclear receptor DAX1 (NR0B1); HEK293 Gal4-DAX1 luciferase reporter, luminescence; hit rate 0.99% among 340,000; P51843; inhibition, % at 6.75 µM;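 active = inhibition above the mean over all tested compounds plus 3 SD, cut at about 4.2% in these data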;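 also: 0% = DAX1-transfected cells with DMSO and 100% = empty-vector control cells with DMSO; inhibition shows as a rise in luminescence from relieved DAX1 repression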
Target sequence (P51843 207-470 limits assumed): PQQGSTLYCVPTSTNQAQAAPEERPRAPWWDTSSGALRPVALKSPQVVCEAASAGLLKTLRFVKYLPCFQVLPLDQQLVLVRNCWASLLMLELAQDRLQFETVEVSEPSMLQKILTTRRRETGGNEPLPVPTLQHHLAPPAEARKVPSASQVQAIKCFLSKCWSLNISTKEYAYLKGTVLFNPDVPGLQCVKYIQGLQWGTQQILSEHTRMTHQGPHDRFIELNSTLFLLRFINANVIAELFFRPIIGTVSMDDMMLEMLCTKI
DAX1 inh-2 = DAX1 (NR0B1) inhibition, primary screen | HEK293T StAR-luciferase reporter, SF-1/DAX-1 repression relief | inhibition, % at 6.8 µM | hit rate 1.1% among 370,000;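 active = inhibition above the mean over all tested compounds plus 3 SD, cut at about 3.6% in these data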;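 also: 0% = DAX-1 cells with DMSO and 100% = cells lacking DAX-1 with DMSO; higher inhibition means more luminescence from relief of DAX-1 repression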
hcDAF-12 act = activates DAF-12 receptor from parasite H. contortus; HEK293 hcDAF-12 lit1-tk-luc reporter, luminescence; 0% DMSO, 100% Δ7-dafachronic acid; activation, % at 6.8 µM; hit rate 1.4% among 370,000;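 active = activation above the mean of all tested compounds plus 3 SD, cut at about 5.5% in these data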;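 also: 100% = response to 3 µM Δ7-dafachronic acid high control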
ssDAF12 agonist = activates DAF-12 receptor from parasite S. stercoralis; HEK293 ssDAF-12/GRIP1 lit1-tk-luc reporter, luminescence; % of 3 µM dafachronic acid response; AID 652126; hit rate 1% among 370,000; activation, % at 6.8 µM;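 active = activation above the mean over all tested compounds plus 3 SD, cut at about 0.9% in these data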;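 also: 0% = DMSO-only wells and 100% = 3 µM delta7-dafachronic acid wells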
The depositor's hits bear a star; / = no result shown.

SMILES	hgDAF12 agonist	DAX1 inh-1	DAX1 inh-2	hcDAF-12 act	ssDAF12 agonist
O=C(CSc1ccc(-c2nc3ccccc3[nH]2)cn1)Nc1ccc2c(c1)OCCO2	/	3	/	/	/
COc1ccccc1NC(=O)c1ccc(COc2ccc3c(c2)CCC3)cc1	1	0	0	1	-1
COc1ccc(CCN2CC(C(=O)NCCc3ncccc3C)CCC2=O)cc1 (stereo not drawn)	0	-1	0	-1	-1
CCCCc1c(-c2ccccc2OC)ncn1C(C)c1ccccc1 (stereo not drawn)	0	/	1	-2	-2
CC(C)(C)c1cc(NC(=O)c2cccc([N+](=O)[O-])c2)no1	/	1	/	/	/
COc1ccc(N(C)C(=O)Cc2c(C(=O)O)[nH]c3ccccc23)cc1	1	0	0	2	-1
O=C(NC(=S)Nc1ccc(CN2CCOCC2)cc1)c1cc2ccccc2o1	0	0	0	0	-2
COc1ccc(CNC2CCC23CCCCC3)cc1OC (stereo not drawn)	-1	/	/	-2	-2
CCN(CC)Cc1nc2nc(Cl)c(Cl)nc2[nH]1	1	1	1	-1	-1
C=CCn1c(COc2cccc3ccc(C)nc23)nnc1SCC(=O)OC	1	0	1	3	0.9*
COc1ccc(CCn2c(-c3ccccc3)nc3c(c(=O)c4ccccc4n3C)c2=O)cc1	-2	/	0	5.8*	-1
COc1cccc(C(C(=O)NC(C)(C)C)N(CCc2ccccc2)C(=O)CCC(=O)Nc2cc(C)on2)c1OC (stereo not drawn)	-1	-1	0	0	-1
Oc1[nH]c2ccccc2c1N=Nc1c(F)c(F)c(C(F)(F)F)c(F)c1F	0	1	-1	2	-1
C#CCNC(=O)C1=C[C@H](c2ccc(C(F)(F)F)cc2)[C@@H](CCCO)[C@H](OCC)O1	-1	1	1	-1	-2
O=C(NCCCn1ccnc1)c1ccc(Cl)cc1[N+](=O)[O-]	1	0	0	1	-1
COC(=O)c1ccc(COc2ccccc2/C=C(\C#N)C(=O)Nc2ccc(C)cc2)cc1	11*	3	3.9*	3	-1
O=C(O)CCCCCNC(=O)CSc1nnc(-c2ccco2)n1-c1ccccc1	-3	0	0	0	-1
CCN(C(=O)CSC1=Nc2ccccc2C2CC=NN12)C1CCS(=O)(=O)C1 (stereo not drawn)	3	1	1	5.8*	1
Cc1ccc(C(=O)N(CCN2CCCCC2)CC2CCCN(C3CCCC3)C2)s1 (stereo not drawn)	7	0	4.4*	3	0
COc1ccccc1OCc1cc(C(=O)N(C)CCC2CCOCC2)no1	10	3	3.9*	5	1
CCCC(=O)N1CCC1(C)C(=O)Nc1cc(-c2ccccc2)nn1C (stereo not drawn)	12*	/	3.9*	3	0
CN1CCN(C(=S)c2ccc([N+](=O)[O-])cc2)CC1	3	0	0	-2	-1
CC(=NNC(=O)c1ccncc1)c1ccccc1Cl	2	0	0	0	-1
COc1ccc(CC2(CO)CCN(Cc3cnn(-c4ccccc4OC)c3)CC2)cc1	-4	5.8*	0	-3	-2
CCC1CCCCN1C(=O)c1ccc(OC2CCN(Cc3ccccn3)CC2)cc1 (stereo not drawn)	11*	0	-2	-3	-1
SMILES	hgDAF12 agonist	DAX1 inh-1	DAX1 inh-2	hcDAF-12 act	ssDAF12 agonist
CC(C)[C@H](N)C(=O)N[C@H](C(=O)N1CCC2CCN(Cc3ccccc3)CC21)C(C)C (stereo partly drawn)	1	/	-2	-1	0
S=C(Nc1ccc(Cl)cc1Cl)N1CCCCC1	2	1	0	5.8*	-1
COc1ccccc1NS(=O)(=O)c1cccc(NC(=O)Nc2ccccc2)c1	-1	-2	-1	-4	-2
Cc1c(Cc2ccccc2)[n+](=O)c2ccccc2n1[O-]	-1	0	-1	0	-1
COc1cccc2cc(C(=O)OCC(=O)N3CC(C)OC(C)C3)c(=O)oc12 (stereo not drawn)	10	5.5*	3	5.7*	-1
COc1ccc(C2C=C(c3ccc(C)cc3)Nc3ncnn32)cc1 (stereo not drawn)	11*	-1	1	2	0
CCOC(=O)Nc1nnc(-c2ccccc2OC)s1	4	0	0	5.8*	0
COC(=O)COc1cccc(NC(=O)c2ccc(C)cc2)c1	4	-1	0	-2	-1
COC(=O)c1ccc(NC(=O)Nc2ccccc2C)cc1	12*	-1	0	-2	-2
CCCCC1(C)Nc2ccccc2-c2nc3ccccc3n21 (stereo not drawn)	11*	3	2	3	0
CCCCN(C(=O)c1ccc(N2CCCC2=O)cc1)c1c(N)n(CCC)c(=O)[nH]c1=O	3	0	-1	-1	-1
COc1ccc(S[C@]2(C(=O)N3CCN(C(C)=O)CC3)CC(=O)N(C(=O)C3CC3)[C@@H]2c2ccc(OC)cc2)cc1	-2	/	-2	-2	0
CCOC(=O)[C@]12CCCC=C1N(CCCOC)C(=O)[C@@H]2CC(=O)NCc1ccc(OC)c(OC)c1	-2	/	-1	-2	-1
Cc1c(C(=O)Nc2ccncc2)oc2ccccc12	-1	0	-1	1	-2
O=C(NCC(O)c1ccccc1)c1ccccc1 (stereo not drawn)	7	4.3*	3	2	0
COc1cccc2nc3c(C(=O)NCCN(C)C)cccc3cc12	-5	-2	-5	1	0
CCCCCCNc1nc(Cl)nc(NC(C)(C)CO)n1	0	5.3*	0	-1	-1
COc1ccc(NC(=O)c2ccco2)cc1NC(=O)COc1ccccc1[N+](=O)[O-]	-1	4.6*	0	1	-1
O=C(c1ccccc1)N1CCc2ccccc21	1	-1	0	0	-1
COC(=O)/C(=C\Nc1ccccc1N)c1ncc(C(F)(F)F)cc1Cl	12*	1	4.3*	5.7*	1
O=C(Cn1nnc2ccccc21)c1cccc([N+](=O)[O-])c1	-2	0	0	-1	-2
COc1cccc(/C=N/n2c(SC)nnc2-c2ccccc2)c1O	-1	4.6*	-1	1	-1
CS(=O)(=O)N(CC(=O)N1CCCCC1)Cc1ccccc1	-1	5.0*	0	0	-1
CCOC(=O)c1cn2nc(N3CCCC3)ccc2n1	10	-2	3	6.0*	0
Cc1c(C(=O)Nc2nccs2)sc2nc(-c3cccs3)cc(C(F)(F)F)c12	1	0	1	3	1.2*
CC(C)NC(=O)Nc1ccc2c(c1)C(=O)N([C@H](C)CO)C[C@H](C)[C@@H](CN(C)C(=O)Nc1ccc(C(F)(F)F)cc1)O2	1	4.5*	0	1	0

Source: PubChem (The Scripps Research Institute Molecular Screening Center)
